Here are results for 48 compounds from PubChem BioAssay AID489028 (Sanford-Burnham Center for Chemical Genomics, 2010).

SMILES strings stand for the structures. Screen size: about 10,000 compounds; about 5,600 (56%) were called active. No stated cut-off is given here; in the data, active means inhibition above about 40%; inactive means the rest. So high a share suggests a set chosen from earlier hits. Only a sample is shown.

The target in the assay is Protein Mdm4 (Homo sapiens) + E3 ubiquitin-protein ligase Mdm2 (Homo sapiens) (UniProt O15151+Q00987). Briefly: Mdm2-MdmX complex disruptors, retested hits, confirmation, luminescence, single concentration (AID 489028). The conditions noted are these: Mdm2-MdmX binding, luminescent assay; at 8 µM; active compounds read high.
Sequence of Protein Mdm4 (Homo sapiens) + E3 ubiquitin-protein ligase Mdm2 (Homo sapiens) (O15151 whole entry, looked up): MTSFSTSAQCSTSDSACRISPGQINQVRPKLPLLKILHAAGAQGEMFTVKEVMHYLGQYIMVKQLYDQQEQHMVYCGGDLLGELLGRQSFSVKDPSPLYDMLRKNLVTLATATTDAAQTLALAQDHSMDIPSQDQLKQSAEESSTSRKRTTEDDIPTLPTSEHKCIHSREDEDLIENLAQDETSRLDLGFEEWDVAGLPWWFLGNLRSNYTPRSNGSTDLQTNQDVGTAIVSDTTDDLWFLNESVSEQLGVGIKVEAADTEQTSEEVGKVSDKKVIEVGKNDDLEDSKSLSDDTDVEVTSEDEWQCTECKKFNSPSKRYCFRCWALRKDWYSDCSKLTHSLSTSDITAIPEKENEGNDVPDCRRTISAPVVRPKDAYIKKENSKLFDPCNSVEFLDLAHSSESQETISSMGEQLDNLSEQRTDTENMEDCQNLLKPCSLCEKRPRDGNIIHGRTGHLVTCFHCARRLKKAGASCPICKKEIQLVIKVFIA
Sequence of Protein Mdm4 (Homo sapiens) + E3 ubiquitin-protein ligase Mdm2 (Homo sapiens) (Q00987 whole entry, looked up): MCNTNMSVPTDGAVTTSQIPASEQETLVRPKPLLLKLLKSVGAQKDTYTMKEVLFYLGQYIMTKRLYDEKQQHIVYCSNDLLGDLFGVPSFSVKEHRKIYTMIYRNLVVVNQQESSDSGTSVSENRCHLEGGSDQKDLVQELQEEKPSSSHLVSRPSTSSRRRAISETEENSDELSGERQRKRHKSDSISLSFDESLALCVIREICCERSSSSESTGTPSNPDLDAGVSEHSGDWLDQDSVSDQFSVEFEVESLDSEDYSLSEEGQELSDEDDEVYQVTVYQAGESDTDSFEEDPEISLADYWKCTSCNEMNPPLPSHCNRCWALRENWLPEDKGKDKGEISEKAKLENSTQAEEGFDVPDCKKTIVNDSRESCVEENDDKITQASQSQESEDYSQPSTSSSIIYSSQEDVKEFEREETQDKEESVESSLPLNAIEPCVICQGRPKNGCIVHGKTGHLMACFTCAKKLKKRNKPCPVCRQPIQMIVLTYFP
For orientation: inhibition means the relative decrease from the control value, in per cent. On to `CN(C)CCCN(C(=O)c1ccc(S(=O)(=O)N2CCCCCC2)cc1)c1nc2ccc(Br)cc2s1`, for which the inhibition was 21.9% (inactive).

As for `CCc1ccc2c(c1)C1(NN=C(c3ccccc3)S1)C(=O)N2` (stereo not drawn), the inhibition was 53.1% (active).

Consider `COc1ccccc1C(=O)NC(=S)NC12CC3CC(CC(C3)C1)C2`, for which the inhibition was 21.8% (inactive).

Regarding `Cc1nnc(NC(=O)Nc2ccc(Cl)c(Cl)c2)s1`, the inhibition was 86.5% (active).

Regarding `COc1ccc(Cc2nnc(N/N=C/c3ccccc3O)[nH]c2=O)cc1OC`, the inhibition is 76.2% (active).

For the compound `CCn1c(O)c(N=NC(=O)c2cccc(S(=O)(=O)N3CCCCC3)c2)c2ccccc21`, the inhibition is 36.7% (inactive).

Consider `CCOc1ccc(C(C)=O)cc1COC(=O)c1cnc(Cl)c(Cl)c1`, for which the inhibition is 19% (inactive).

Take `Oc1ccc(/C=N/Nc2nc(-c3ccccc3F)nc3ccccc23)c(O)c1`: the inhibition was 54.6% (active).

For the compound `O=C(CN1C(=O)c2ccccc2S1(=O)=O)N1CCc2ccccc21`, the inhibition is 53% (active).

On to `O=C(/C=C/c1ccccc1)Nc1nnc(SCC(=O)c2ccc3ccccc3c2)s1`, for which the inhibition is 2.95% (inactive).

Regarding `CS(=O)(=O)c1ccc(-c2nnn(CC(=O)Nc3ccc4c(c3)OCCO4)n2)cc1`, the inhibition is -2.65% (inactive).

Regarding `CN(C)c1ccc(-n2cccc2/C=C2/SC(=Nc3ccc(F)cc3)NC2=O)cc1`, the inhibition is 12.6% (inactive).

With `COc1ccccc1-n1nnnc1S(=O)(=O)Cc1ccc(Cl)cc1`, the inhibition is 74.9% (active).

On to `Cc1ccccc1NC(=O)CSc1nc2ccc(Nc3nc(N4CCOCC4)nc(N4CCOCC4)n3)cc2s1`, for which the inhibition was 35.7% (inactive).

Turning to `O=C1CN(c2nc(-c3ccccc3)c3cc(Br)ccc3n2)c2ccccc2N1`, the inhibition is 16.2% (inactive).

`O=C(c1[nH]ncc1-c1ccc(Cl)cc1)C1CO1` (stereo not drawn): the inhibition was 45.3% (active).

As for `CC[C@]1(C(=O)OC)[C@H]2C(=O)N(Cc3ccccc3)C(=O)[C@H]2[C@H]2CN=C(SCc3ccccc3)N21`, the inhibition was 70% (active).

Consider `CS(=O)(=O)N(CC(O)Cn1c2ccccc2c2ccccc21)c1cccc2ccccc12` (stereo not drawn), for which the inhibition was 15.5% (inactive).

For `CC[C@]1(O)CC2CN(CCc3c([nH]c4ccccc34)[C@@](C(=O)OC)(c3cc4c(cc3OC)N(C=O)[C@H]3[C@@](O)(C(=O)OC)[C@H](OC(C)=O)[C@]5(CC)C=CCN6CC[C@]43[C@@H]65)C2)C1` (stereo partly drawn), the inhibition is 58.4% (active).

On to `Cc1nnc(N/N=C/c2ccccn2)[nH]c1=O`, for which the inhibition was 86.6% (active).

For `CCCCN1C(=O)/C(=C/C=C2/C=Cc3ccccc3N2CC)SC1=S`, the inhibition is 22.4% (inactive).

Consider `COc1ccc(-c2cn[nH]c2-c2ccc(OC)cc2)cc1`, for which the inhibition was 63% (active).

For the compound `CCCc1nc2c(c(=O)c3ccccc3n2C)c(=O)n1C1CCCCCC1`, the inhibition was 87.2% (active).

Consider `COc1ccc(CC(=O)N/N=C(\C)c2ccccn2)cc1`, for which the inhibition is 14.6% (inactive).

Regarding `Nc1nc(CC(=O)CSc2ccc(Cl)cc2)nc(Nc2ccc(F)cc2)n1`, the inhibition was 71% (active).

For the compound `CC(C)=CCCC1(C)C=Cc2c(ccc3c2[nH]c2cc(O)c(C)cc23)O1` (stereo not drawn), the inhibition is 20.9% (inactive).

As for `CCN(CC)CCC(c1ccc2c(c1)OCO2)c1c(OC)cc(OC)c2c(-c3ccccc3)cc(=O)oc12` (stereo not drawn), the inhibition is 29.8% (inactive).

Take `CCOc1ccc(-c2cc(C(=O)N/N=C/c3ccc(O)cc3)c3ccccc3n2)cc1`: the inhibition was 76.8% (active).

With `O=C(c1ccc(Cl)cc1)N1N=C(c2ccccn2)CC1(O)C(F)(F)F` (stereo not drawn), the inhibition was 15.9% (inactive).

In the case of `O=C(CCCN1C(=O)/C(=C/c2ccco2)SC1=S)Nc1ccccc1`, the inhibition is 70.8% (active).

With `COc1ccc(C2CC(c3ccccc3)=NN2C(=O)c2ccc(Cl)c([N+](=O)[O-])c2)cc1` (stereo not drawn), the inhibition was 46.1% (active).

As for `Oc1ccc(Br)cc1/C=N/Nc1ccccn1`, the inhibition was 87.7% (active).

As to `COc1cc(NS(=O)(=O)c2ccc3ccccc3c2)c2ncccc2c1`, the inhibition is 88.3% (active).

Turning to `Cc1ccc2nc(-c3ccc(Br)cc3)cn2c1`, the inhibition is 53.3% (active).

On to `COc1ccc(C2CC(c3cccs3)=NN2c2nc(C)c(C(C)=O)s2)cc1OC` (stereo not drawn), for which the inhibition was 25.1% (inactive).

Turning to `O=C1/C(=C\c2ccccc2Cl)SC(=S)N1CCC(=O)N1CCCc2ccccc21`, the inhibition was 60.8% (active).

As to `CCCCn1ccnc1C(=O)c1cccc(S(=O)(=O)N2c3ccccc3CC2C)c1` (stereo not drawn), the inhibition is 9.35% (inactive).

As for `O=C(C[C@H]1C/C=C\C[C@@H](NC(=O)OCC2c3ccccc3-c3ccccc32)C(=O)O[C@@H](c2ccccc2)CNC1=O)N[C@H](CO)Cc1ccccc1`, the inhibition is 28.4% (inactive).

Turning to `COc1cccc(-c2nnc(NC(=O)c3ccc(S(=O)(=O)N(CC(C)C)CC(C)C)cc3)o2)c1`, the inhibition was 52.3% (active).

As for `CCN(CCCNC(=O)CSc1cc(=O)n(C)c2cc(Cl)ccc12)Cc1ccccc1`, the inhibition was 19.6% (inactive).

For `CCCCCCCCCCOC(=O)Cn1c(COc2ccc(C)cc2)[n+](C)c2ccccc21`, the inhibition was 74.3% (active).

Take `COc1ccc(-c2cc(C3CCN(c4ncccc4[N+](=O)[O-])CC3)[nH]n2)cc1`: the inhibition is 24.6% (inactive).

In the case of `CC(C)(C)Nc1nc(-c2ccccn2)nc2ccccc12`, the inhibition was 85.5% (active).

As for `CCOC(=O)/C=C/C(=O)OCC(=O)NC(c1ccccc1)c1ccccc1`, the inhibition is 74.5% (active).

With `COc1ccc2sc(-c3ccc(S(C)(=O)=O)cc3)c(C#Cc3cncn3C)c2c1`, the inhibition was 60.5% (active).

In the case of `CCCOc1ccccc1C1CC(=O)Nc2cc3c(cc21)OCO3` (stereo not drawn), the inhibition is 61.9% (active).

For the compound `O=C(Nc1ccc2c(c1)OCCO2)C1CCCC1`, the inhibition is 69.3% (active).

As for `CCNC(=O)c1c(O)c2cccc3c2n(c1=O)CC3`, the inhibition was 75.1% (active).
